Compound activity as filed in PubChem BioAssay.
ELG1 repair inh: inhibitors of ELG1-dependent DNA repair in HEK293T cells | HEK293T ELG1-luciferase reporter, luminescence, 16 h; DNA damage induced by 5-fluorouridine | Potency, µM (series often up to 46.1 µM), for the others: top-dose activity change, negative = inhibition, usual class: inhibitors | hit rate 2.3% among 330,000 | AID 504467; also: potency is read from the fitted curve at half-maximal effect; nearly all actives have a fitted effect of over 55% in size
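Luminescence from the luciferase reporter, measured 30 min after ONE-Glo reagent at room temperature, was the read-out. Beforehand, 2,000 cells per well were exposed for 16 hr at 37 °C to 5-fluorouridine together with compound or vehicle.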
RORgamma inh: ROR gamma (mouse) transcription inhibition; hit rate 5.4% among 310,000; Potency, µM (top dose mostly 53.6 µM), inactives show at the highest dose activity change, negative = inhibition, most hits filed as inhibitors; Drosophila S2 Gal4-RORgamma UAS-luciferase reporter, 20 h; P51450; AID 2551; also: potency is read from the fitted curve at half-maximal effect; nearly all actives have a fitted effect of over 60% in size
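Read-out: Photinus luciferase luminescence; inhibitors lower reporter signal. Insect Schneider cells with Gal4-ROR gamma fusion under metallothionein promoter, UAS reporter; 700 uM final copper sulfate induction, 20 hr, ambient temperature.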
TSHR antagonist: antagonists of human thyroid stimulating hormone receptor. TSHR-expressing cells, TSH-stimulated cAMP HTRF, 2 h; stronger effect = lower value. activity change, negative = inhibition, % at 11.5 µM. hit rate 0.2% among 330,000;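 active = activity change below a set negative limit, meaning inhibition stronger than a set level, cut at about -70% in these data; inconclusive = activity change between two set negative limits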
Target sequence (P16473 whole entry, looked up): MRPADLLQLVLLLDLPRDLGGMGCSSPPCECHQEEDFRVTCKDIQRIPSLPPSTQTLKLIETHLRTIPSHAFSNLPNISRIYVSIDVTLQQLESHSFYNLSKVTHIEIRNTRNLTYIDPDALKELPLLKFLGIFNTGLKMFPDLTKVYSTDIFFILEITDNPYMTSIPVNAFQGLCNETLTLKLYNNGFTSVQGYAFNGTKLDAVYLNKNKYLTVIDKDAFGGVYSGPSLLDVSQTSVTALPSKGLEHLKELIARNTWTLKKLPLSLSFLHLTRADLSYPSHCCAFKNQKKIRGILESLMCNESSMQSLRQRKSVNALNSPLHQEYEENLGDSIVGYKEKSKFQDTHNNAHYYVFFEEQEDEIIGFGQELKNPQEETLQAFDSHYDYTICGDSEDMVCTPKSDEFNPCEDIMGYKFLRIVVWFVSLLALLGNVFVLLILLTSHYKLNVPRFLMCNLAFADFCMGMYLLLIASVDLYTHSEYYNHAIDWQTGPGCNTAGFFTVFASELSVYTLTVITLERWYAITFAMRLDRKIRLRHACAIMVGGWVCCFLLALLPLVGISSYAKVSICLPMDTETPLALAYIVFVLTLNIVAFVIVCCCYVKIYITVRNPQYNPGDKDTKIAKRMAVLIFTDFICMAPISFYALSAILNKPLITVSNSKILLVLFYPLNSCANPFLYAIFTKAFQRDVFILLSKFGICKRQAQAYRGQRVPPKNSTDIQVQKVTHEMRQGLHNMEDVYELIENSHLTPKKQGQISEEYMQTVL
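Competitive HTRF cAMP read-out (cryptate anti-cAMP antibody, cAMP-d2; 30 min, room temperature) in freshly harvested TSHR cells. Compounds added before TSH at EC80 (4nM final), followed by 2 hours' incubation at 37 deg C.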
VP16 counter: Gal4-VP16 reporter inhibition counter-screen | Drosophila S2 Gal4-VP16 UAS-luciferase, luminescence, 20 h | Potency, µM (series often up to 53.6 µM), for inactives: at the top dose activity, negative = inhibition, most hits filed as inhibitors | hit rate 3.5% among 310,000;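 also: Gal4-VP16 expression switched on by copper sulfate through the metallothionein promoter; potency is read from the fitted curve at half-maximal effect; nearly all actives have a fitted effect of over 50% in size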
FBPA coupling cs: inhibits coupling enzyme system, counter-screen for aldolase hits; hit rate 0.67% among 290,000; coupling enzyme system counterscreen, AmpLite Red fluorescence; activity change, negative = inhibition, % at 58.2 µM, hits read low; in the data active = activity change below about -30%
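First, compound is pin-transferred into glyceraldehyde-3-phosphate coupling-enzyme reagent at 57.5 uM final and held 10 min at RT. Next, substrate, coupling system and AmpLite Red are added. After 20 min RT, fluorescence (525/598 nm) is read.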
* marks the source's active call; other numbers are inactive results; [ ] = remark or other dose. The list is not random: actives were taken first. Their share in the collection is about 8%. Unless noted, calls follow the shape of the dose curve; as a rule, active = well fitted curve in the direction sought with a large enough effect; inconclusive = small, poorly fitted or top-dose-only effect, or another doubt; inactive = no such curve, though single readings can be large; an effect the other way counts as inactive or inconclusive. % is scaled to controls: 0 for no effect and ±100 for the full control effect.

CCN[C@@H]1C[C@H](N)[C@H](O[C@H]2OC(CN)=CC[C@H]2N)[C@@H](O)[C@H]1O[C@H]1OC[C@@](C)(O)[C@@H](NC)[C@@H]1O was read as RORgamma inh -33.0%[16.9 µM], VP16 counter -1.4%[17 µM] and FBPA coupling cs 2.3.
`CCCn1c(NC(=O)CCS(=O)(=O)c2ccc(C)cc2)nc2ccccc21` gave ELG1 repair inh -12.9% and TSHR antagonist 6.1.
Screening Cc1ccn2c(NC3CCCC3)c(-c3ccccn3)nc2c1 returned ELG1 repair inh -13.7%, RORgamma inh 3.55µM*, TSHR antagonist -7.3, VP16 counter -17.0%[10 µM] and FBPA coupling cs -6.7.
NC(=S)NNc1cccc(Cl)c1 was read as ELG1 repair inh -6.1%, RORgamma inh 5.62µM*, TSHR antagonist 1.5, VP16 counter 15.8µM* and FBPA coupling cs -4.6.
Screening CCOC(=O)N1CCN(C(=O)c2ccc(CS(=O)(=O)c3ccccc3OC)o2)CC1 returned ELG1 repair inh inconclusive, RORgamma inh inconclusive, TSHR antagonist 2.2, VP16 counter inconclusive and FBPA coupling cs -0.5.
Screening O=C(COc1ccc(Cl)cc1Cl)NNC(=S)Nc1ccc(F)cc1 returned ELG1 repair inh 15.8%, RORgamma inh 3.55µM*, TSHR antagonist -10.3, VP16 counter inconclusive and FBPA coupling cs 0.0.
Screening Cc1cc(C)n(S(=O)(=O)/C=C/c2ccccc2)n1 returned ELG1 repair inh 6.7%, RORgamma inh 15.8µM*, TSHR antagonist 1.3, VP16 counter -1.2% and FBPA coupling cs 3.5.
Screening COc1ccc(C2CC2/C(=N/O)c2ccccn2)cc1 (stereo not given) returned ELG1 repair inh 6.1%, RORgamma inh inconclusive, TSHR antagonist 9.9, VP16 counter 3.16µM* and FBPA coupling cs -1.2.
`Cc1cccc2cc(CN(CCN(C)C)C(=S)Nc3ccccc3)c(=O)[nH]c12` gave ELG1 repair inh -28.6%, RORgamma inh 4.5%, TSHR antagonist 37.4, VP16 counter 4.6% and FBPA coupling cs 0.2.
O=C(NCCC(=O)N1CCN(Cc2c(F)cccc2Cl)CC1)c1ccc(Cl)cc1 was read as ELG1 repair inh -25.4% and TSHR antagonist 2.2.
Screening Cc1ccccc1NC1=NC(=S)N(c2ccccc2)C12CCOC(C)(C)C2 (stereo not given) returned ELG1 repair inh -15.7%, RORgamma inh 6.31µM*, TSHR antagonist -22.9 and VP16 counter 17.8µM*.
For CCOC(=O)c1[nH]c2ccc(OC)cc2c1NC(=O)c1cccc(OC)c1 the results were ELG1 repair inh 13µM*, RORgamma inh -2.4%, TSHR antagonist 21.0, VP16 counter -1.2% and FBPA coupling cs -0.8.
Screening Nc1ccc2ncccc2c1N returned ELG1 repair inh 10.3µM*, RORgamma inh inconclusive, TSHR antagonist -8.6, VP16 counter -10.5% and FBPA coupling cs -39.7*.
For Cc1ccc(C(=O)NNC(=O)c2ccc3ccccc3c2O)cc1 the results were ELG1 repair inh 12.1%, RORgamma inh 14.1µM*, TSHR antagonist -5.7, VP16 counter 10µM* and FBPA coupling cs 1.3.
COc1ccc(OCCCC(=O)N(C)CC(=O)Nc2ccccc2Cl)cc1 was read as ELG1 repair inh 5.6%, RORgamma inh 1.5%, TSHR antagonist -0.3 and VP16 counter -1.0%.
For Cc1ccc(-c2nn(C(C)(C)C)c3ncnc(NS(=O)(=O)c4ccc([N+](=O)[O-])cc4)c23)cc1 the results were ELG1 repair inh inconclusive, RORgamma inh 12.6µM*, TSHR antagonist -8.6, VP16 counter -22.2% and FBPA coupling cs -4.3.
`COCCNC(=O)NC12CC3CC(CC(C3)C1)C2` gave ELG1 repair inh 8.8%, RORgamma inh -0.2%, TSHR antagonist -4.8, VP16 counter -14.8% and FBPA coupling cs -1.1.
Screening O=C(c1ccc(S(=O)(=O)Cc2ccccc2F)c([N+](=O)[O-])c1)N1CCCC1 returned ELG1 repair inh 20.3%, RORgamma inh -23.9%, TSHR antagonist -6.3, VP16 counter -13.6% and FBPA coupling cs 4.8.
For COC(=O)Cn1c(=O)c2c(nc3n2CCCN3CCc2ccc(OC)c(OC)c2)n(C)c1=O the results were ELG1 repair inh -8.5%, RORgamma inh 3.5%, TSHR antagonist -11.6, VP16 counter 4.1% and FBPA coupling cs 1.0.
Screening O=C(c1ccco1)N1N=C2CCCCCC2C1(O)C(F)(F)F (stereo not given) returned ELG1 repair inh 0.326µM*, RORgamma inh 0.631µM*, TSHR antagonist -10.9, VP16 counter 1µM* and FBPA coupling cs -0.7.
Screening CC(C)OC(=O)CC(=O)CSc1nc2c(c(-c3cccs3)c1C#N)CCC2 returned ELG1 repair inh inconclusive, RORgamma inh 14.2%, TSHR antagonist -0.7, VP16 counter inconclusive and FBPA coupling cs 4.7.
Screening S=c1[nH]nc(Cc2n[nH]c(=S)n2-c2ccccc2)n1-c1ccccc1 returned ELG1 repair inh -0.8%, RORgamma inh 22.9%, TSHR antagonist 1.3, VP16 counter -14.2% and FBPA coupling cs 4.7.
For CC(C)Oc1ccc(C(=O)CCN2CCCCC2)cc1 the results were ELG1 repair inh 11.2%, RORgamma inh 10µM*, TSHR antagonist -1.0, VP16 counter 6.31µM* and FBPA coupling cs 4.0.
COc1ccc(S(=O)(=O)N2CCOCC2)cc1NC(=O)c1cccc(Cl)c1 was read as ELG1 repair inh -8.3%, TSHR antagonist -2.8 and FBPA coupling cs -1.2.
Cc1ccc(C(=O)COC(=O)CCN2C(=O)C3C4C=CC(C5CC45)C3C2=O)cc1 (stereo not given) was read as ELG1 repair inh inconclusive, RORgamma inh -0.5%, TSHR antagonist -5.9 and VP16 counter -2.0%.
Screening O=C(CN(C(=O)CCC(=O)Nc1nccs1)c1ccccc1F)NCc1ccc(F)cc1 returned ELG1 repair inh -3.0%, RORgamma inh 1.9%, TSHR antagonist -13.1, VP16 counter -2.5% and FBPA coupling cs 3.1.
For CCOC(=O)C1CCN(C(c2cccnc2)c2c(NC(=O)c3ccco3)sc(C)c2C)CC1 (stereo not given) the results were ELG1 repair inh 14.6µM*, RORgamma inh 18.5%, TSHR antagonist 26.8, VP16 counter 5.9% and FBPA coupling cs -5.6.
`Cc1ccc(C)c(N2CCN(C(=O)C3CCN(c4nnc(N5CCCC5=O)s4)CC3)CC2)c1` gave ELG1 repair inh 14.6µM*, RORgamma inh 3.5%, TSHR antagonist 20.3, VP16 counter 0.0% and FBPA coupling cs 5.5.
For CCOC(=O)c1c(NC(C)=O)sc2c1CCN(Cc1ccccc1)C2 the results were ELG1 repair inh 3.1%, RORgamma inh 9.7%, TSHR antagonist -6.0, VP16 counter -2.4% and FBPA coupling cs -0.3.
